Assay results taken from PubChem BioAssay AID1159580 (chemical genetic matrix, 2015).
About 2,000 (36%) of roughly 5,500 compounds were called active. Roughly 18% stayed inconclusive and do not appear here. No stated cut-off is given here; in the data, active means normalized growth mostly below about 0.91 (no sharp cut-off); inconclusive means no clear call, values can overlap the other calls; inactive means mostly above about 0.92. The list shows a part of the results.

Assay: chemical genetic growth profiling, strain panel (AID 1159580);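 further: tested at 20 µM; growth read once vehicle control cultures reached saturation at 30 °C; 1 = growth at the plate median or of vehicle wells; lower values mean less growth of the strain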
Details: S. cerevisiae deletion strains, growth OD

Measured: normalized growth

COC(=O)[C@]1(C)CC[C@]2(C)CC[C@]3(C)C4=CC=C5C(=CC(=O)C(O)=C5C)[C@]4(C)CC[C@@]3(C)[C@@H]2C1
active: locus YAL013W, strain DEP1, hits give low values 0.592 | locus YAL021C, strain ccr4, hits give low values 0.878 | locus YAL026C, strain drs2, hits give low values 0.592 | locus YAL030W, strain snc1, hits give low values 0.823 | locus YBL061C, strain skt5, hits give low values 0.635 | locus YBR009C, strain hhf1, hits give low values 0.691 | locus YBR023C, strain chs3, hits give low values 0.595 | locus YBR229C, strain ROT2, hits give low values 0.905 | locus YBR231C, strain swc5, hits give low values 0.503 | locus YBR279W, strain paf1, hits give low values 0.755 | locus YCL011C, strain gbp2, hits give low values 0.723 | locus YCL016C, strain dcc1, hits give low values 0.827 | locus YCL069W, strain vba3, hits give low values 0.775 | locus YCR088W, strain abp1, hits give low values 0.864 | locus YDL035C, strain GPR1, hits give low values 0.703 | locus YDL074C, strain BRE1, hits give low values 0.622 | locus YDL101C, strain DUN1, hits give low values 0.648 | locus YDL134C, strain PPH21, hits give low values 0.755 | locus YDL192W, strain arf1, hits give low values 0.889 | locus YDR001C, strain nth1, hits give low values 0.922 | locus YDR069C, strain doa4, hits give low values 0.514 | locus YDR137W, strain rgp1, hits give low values 0.693 | locus YDR150W, strain NUM1, hits give low values 0.835 | locus YDR159W, strain sac3, hits give low values 0.621 | locus YDR162C, strain NBP2, hits give low values 0.419 | locus YDR195W, strain ref2 1.24 [resistant] | locus YDR297W, strain sur2, hits give low values 0.646 | locus YDR318W, strain mcm21, hits give low values 0.852 | locus YDR334W, strain swr1, hits give low values 0.553 | locus YDR335W, strain msn5, hits give low values 0.733 | locus YDR392W, strain spt3, hits give low values 0.149 | locus YDR502C, strain sam2, hits give low values 0.878 | locus YEL003W, strain gim4, hits give low values 0.841 | locus YEL037C, strain rad23, hits give low values 0.814 | locus YEL061C, strain CIN8 (second series), hits give low values 0.784 | locus YEL061C, strain CIN8, hits give low values 0.76 | locus YER015W, strain faa2, hits give low values 0.687 | locus YER016W, strain bim1, hits give low values 0.78 | locus YER111C, strain swi4, hits give low values 0.573 | locus YER155C, strain BEM2 (second series), hits give low values 0.572 | locus YER155C, strain BEM2, hits give low values 0.846 | locus YER167W, strain BCK2, hits give low values 0.837 | locus YFR010W, strain ubp6, hits give low values 0.777 | locus YGL086W, strain mad1, hits give low values 0.921 | locus YGL167C, strain pmr1, hits give low values 0.881 | locus YGL173C, strain kem1, hits give low values 0.439 | locus YGL227W, strain vid30, hits give low values 0.879 | locus YGL240W, strain doc1, hits give low values 0.874 | locus YGL248W, strain PDE1, hits give low values 0.675 | locus YGL253W, strain hxk2, hits give low values 0.584 | locus YGR135W, strain pre9, hits give low values 0.843 | locus YHR013C, strain ard1, hits give low values 0.597 | locus YHR027C, strain rpn1, hits give low values 0.514 | locus YHR030C, strain SLT2, hits give low values 0.736 | locus YHR129C, strain ARP1, hits give low values 0.693 | locus YHR142W, strain chs7, hits give low values 0.488 | locus YIL066C, strain RNR3, hits give low values 0.523 | locus YIL073C, strain SPO22, hits give low values 0.531 | locus YIL125W, strain kgd1, hits give low values 0.892 | locus YJL092W, strain hpr5, hits give low values 0.836 | locus YJL095W, strain BCK1 (second series), hits give low values 0.615 | locus YJL095W, strain BCK1, hits give low values 0.634 | locus YJL115W, strain asf1, hits give low values 0.884 | locus YJL129C, strain trk1, hits give low values 0.625 | locus YJL134W, strain LCB3, hits give low values 0.921 | locus YJL154C, strain vps35, hits give low values 0.907 | locus YJL164C, strain tpk1, hits give low values 0.616 | locus YJL166W, strain qcr8, hits give low values 0.509 | locus YJL187C, strain SWE1 (second series), hits give low values 0.455
inactive: locus YBR021W, strain FUR4, hits give low values 1.02 | locus YBR171W, strain sec66, hits give low values 0.949 | locus YCL029C, strain bik1, hits give low values 0.94 | locus YDL005C, strain med2, hits give low values 0.956 | locus YDL040C, strain nat1, hits give low values 0.996 | locus YDL185W, strain tfp1, hits give low values 0.91 | locus YDR101C, strain arx1, hits give low values 0.935 | locus YDR388W, hits give low values 0.96 | locus YER110C, hits give low values 0.986 | locus YGL078C, strain dbp3, hits give low values 0.944 | locus YGR252W, strain gcn5, hits give low values 0.932 | locus YHR079C, strain IRE1 (second series), hits give low values 0.977 | locus YHR094C, strain hxt1, hits give low values 0.965 | locus YHR200W, strain rpn10, hits give low values 0.929 | locus YIR030C, strain dcg1, hits give low values 0.961 | locus YJL168C, strain set2, hits give low values 0.968
